Reference: PubChem BioAssay
Unmarked numbers belong to inactive results. The rule behind the calls is not given here.

Each compound was assayed against Pantothenate synthetase (Mycobacterium tuberculosis (strain ATCC 25618 / H37Rv)) (UniProt P9WIL5) (assay: Coupled enzyme confirmation of inhibitors against recombinant Mtb PanC (AID 375;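 note: 0% = full reaction with vehicle and 100% = no enzyme background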)). Details: coupled enzyme assay; at 10 µM, hits give high values.
Sequence of Pantothenate synthetase (Mycobacterium tuberculosis (strain ATCC 25618 / H37Rv)) (P9WIL5 whole entry, looked up): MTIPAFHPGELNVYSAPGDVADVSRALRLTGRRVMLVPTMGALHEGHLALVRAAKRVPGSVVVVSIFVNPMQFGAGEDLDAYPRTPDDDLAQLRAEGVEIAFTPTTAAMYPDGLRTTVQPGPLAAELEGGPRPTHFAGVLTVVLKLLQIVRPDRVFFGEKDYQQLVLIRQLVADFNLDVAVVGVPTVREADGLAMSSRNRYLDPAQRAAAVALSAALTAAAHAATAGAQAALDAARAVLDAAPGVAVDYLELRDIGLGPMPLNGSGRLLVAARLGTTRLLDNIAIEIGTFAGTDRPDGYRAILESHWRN
`CNC(=O)c1ccsc1NC(=O)CN1C(=O)CCC1=O` showed an inhibition of 0%. In the case of `COc1ccc(C(=O)N(CCCO)Cc2cc3c(C)ccc(C)c3[nH]c2=O)cc1OC`, the inhibition is reported as 0%. Work on `COc1cccc(C(=O)Nc2cnc(NC(=O)c3ccco3)cc2C)c1` yielded an inhibition of 9%. Compound `COc1ccc(-c2ccc(-c3nnn(CC(C)=O)n3)cc2)cc1` has an inhibition of 2%. `c1ccc2oc(SCc3cn4ccccc4n3)nc2c1` gave an inhibition of 0%. `c1ccc(-c2ccc(C(c3ccccc3)n3ccnc3)cc2)cc1` (configuration not stated) gave an inhibition of 3%. `O=C(O)CSc1ccc2ccccc2n1` was tested, and the inhibition was 5%. Compound `COC(=O)Cc1csc(N)n1` has an inhibition of 0%. With `CC(=O)c1cccc(NC(=O)NCc2ccco2)c1` the inhibition was 0%. Compound `COc1ccccc1-n1c(C)nnc1SCC(=O)Nc1cccc(C(C)=O)c1` has an inhibition of 0%. In the case of `CCN(CCCNC(=O)CCNC(=O)Cn1ccc2ccccc2c1=O)c1ccccc1`, the inhibition is reported as 1%. For `O=c1c[n+]([O-])c2ccccc2n1OCc1ccccn1`, the inhibition was 4%. `Cn1cc(C(=O)NC2CCCCCCC2)c(=O)c2cc(S(=O)(=O)N3CCCC3)ccc21` showed an inhibition of 0%. For `Cc1onc(-c2ccccc2)c1C(=O)Nc1ccc(S(=O)(=O)N2CCCCC2)cc1`, the inhibition was 0%. `Cc1ccc(NC(=O)CSc2nnc(CNC(=O)c3c(F)cccc3Cl)o2)cc1` was tested, and the inhibition was 3%. Compound `COc1ccc2[nH]c(=O)c(CN(Cc3cccs3)S(=O)(=O)c3cccc4nsnc34)cc2c1` has an inhibition of 0%. Compound `Cc1cc(C)nc(SCC(=O)Nc2ccc(S(=O)(=O)Nc3nccs3)cc2)n1` has an inhibition of 0%.
